Screen size: about 48,000 compounds; about 13,000 (27%) showed an effect of 50% or more. The list shows a part of the results.
Test system: Wolbachia pipientis
Assay: Anti-Wolbachia Cell-Based Screen
Format: functional
Set-up: scale not given: in the data most compounds retested in dose-response had high values
Details: 5 µM

Point of comparison: `CS(=O)(=O)N1CCc2ccc(=O)n(CCN3CCCC3)c2CC1.O=C(O)C(F)(F)F`, “Percent Effect” value 96.15%. Against it:
- Fc1ccc2c(c1)CCC2NCc1ccc(N2CCOCC2)cc1 (centres undefined) — lower, -1.344%
- COCCN1C(=O)C2(CCC(C(=O)Nc3cccc(C)c3)CC2)N=C1C (centres undefined) — lower, -14.6%
- COCCN1C(=O)C2(CCC(C(=O)Nc3ccccn3)CC2)N=C1C (centres undefined) — lower, 12.9%
- COCCN1C(=O)C2(CCC(C(=O)Nc3ccc(C)cc3)CC2)N=C1C (centres undefined) — lower, -12.68%
- CCC1=NC2(CCC(C(=O)Nc3ccc(C)nc3)CC2)C(=O)N1C (centres undefined) — higher, 107.3%
- COCCN1C(=O)C2(CCC(C(=O)Nc3ccc(F)cc3)CC2)N=C1C (centres undefined) — lower, 17.41%
- CCC1=NC2(CCC(C(=O)Nc3ccc(F)cc3)CC2)C(=O)N1C (centres undefined) — higher, 104.8%
- Cc1ccc(CNCc2ccc(-n3nc(C)cc3C)nc2)cc1 — lower, -14.48%
- CN1C[C@H](O)C[C@H]1c1nc(-c2ccc3c(c2)OCO3)no1 — lower, -5.095%
- CCN1CC(C(=O)NCCCc2nc(C)c(C)s2)CC1=O (centres undefined) — lower, -10.95%
- Cn1nccc1CCNC(=O)[C@H]1CNC[C@H](C(=O)N2CCCC2)C1 — lower, 89.07%
- Cc1cccnc1NCCNC(=O)[C@H]1CNC[C@@H](C(=O)N2CCCC2)C1 — lower, 2.912%
- Cc1csc(CCCNC(=O)[C@H]2CNC[C@@H](C(=O)N3CCCC3)C2)n1 — lower, 5.026%
- Cc1nc(CCCNC(=O)[C@H]2CNC[C@@H](C(=O)N3CCCC3)C2)sc1C — lower, 84.73%
- O=C(NCc1ccc2nonc2c1)C1CCN(C(=O)C2CCC2)CC1 — lower, 6.946%
- Cn1nnnc1SCCNC(=O)C1CCN(C(=O)C2CCCC2)CC1 — lower, 4.852%
- Cc1nnc(CCNC(=O)C2CC(=O)N(C(C)(C)C)C2)s1 (centres undefined) — lower, -24.96%
- Cc1cc(C)nc(CCNC(=O)[C@H]2CNC[C@@H](C(=O)N3CCCC3)C2)n1 — lower, 4.192%
- Cc1nnc(CCNC(=O)[C@H]2CNC[C@@H](C(=O)N3CCCC3)C2)s1 — higher, 111.1%
- Cc1cnccc1NCCNC(=O)C1CCCN(Cc2ccco2)C1 (centres undefined) — lower, 5.628%
- Cc1cnccc1NCCNC(=O)[C@H]1CNC[C@H](C(=O)N2CCCC2)C1 — higher, 142%
- N#CC1(NC(=O)c2nccc3ccccc23)CCSCC1 — lower, -2.14%
- CCCS(=O)(=O)CC(=O)NC(C)c1cccc(-n2cccn2)c1 (centres undefined) — lower, -8.263%
- Cc1ccc(-c2csc(N)c2C#N)cc1 — lower, -4.785%
- CCn1cc2c(n1)CN(Cc1sccc1C)CC2COCC1CC1.O=C(O)C(F)(F)F (centres undefined) — lower, 6.988%
- CC(C)Cn1cncc1CNC1CCCNC1 (centres undefined) — lower, 2.5%
- NC(=O)N1CCCC(C(=O)NCCc2nc(Cc3ccccc3)no2)C1 (centres undefined) — lower, 5.914%
- O=C(NCC1CCCO1)C1CCN(Cc2nc(C3CC3)no2)CC1 (centres undefined) — lower, 8.427%
- O=C(NCCc1nc(C2CC2)no1)[C@H]1CNC[C@H](C(=O)N2CCCC2)C1 — higher, 183.5%
- Cc1cc(C)cc(NC(=O)N(CCC#N)CCCN(C)C)c1 — lower, 13.87%
- C[C@H]1C(=O)NC[C@H]2CN(Cc3cccc(F)c3)C[C@H]21.O=C(O)C(F)(F)F — higher, 100.1%
- C[C@H]1C(=O)NC[C@H]2CN(CCc3ccccc3)C[C@H]21.O=C(O)C(F)(F)F — higher, 113.2%
- O=C(O)C(F)(F)F.O=C([C@H]1CCS(=O)(=O)[C@@H]2CN(CCc3ccccc3)C[C@H]12)N1CCCC1 — lower, -9.586%
- COc1cc(CN2C[C@@H]3CNC(=O)[C@H](C)[C@@H]3C2)cc(OC)c1 — higher, 103.5%
- COc1cc(CN2CCC(NC(=O)c3cccn3C)C2)cc(OC)c1 (centres undefined) — lower, -4.957%
- CN(C)[C@H]1COC[C@@H]2CN(Cc3ccc4c(c3)OCO4)C[C@@H]21.O=C(O)C(F)(F)F.O=C(O)C(F)(F)F — lower, -0.2221%
- C[C@@H]1C(=O)NC[C@H]2CN(Cc3ccc4c(c3)OCO4)C[C@H]21.O=C(O)C(F)(F)F — higher, 109.9%
- COCCN1CCO[C@@H]2CN(Cc3cc(OC)cc(OC)c3)C[C@@H]2C1.O=C(O)C(F)(F)F.O=C(O)C(F)(F)F — lower, 4.168%
- CN(C)[C@@H]1COC[C@@H]2CN(Cc3ccc4c(c3)OCO4)C[C@@H]21.O=C(O)C(F)(F)F.O=C(O)C(F)(F)F — lower, -14.92%
- O=C(C1CC1)N1CCC2(CCN(Cc3cccc(F)c3)CC2)CC1.O=C(O)C(F)(F)F — lower, 10.09%
- COc1cccc(-c2csc(Cn3ccc(=O)[nH]c3=O)n2)c1 — lower, -10.2%
- COCCCn1ccc(NC(=O)NCCn2ccnc2)n1 — lower, -3.976%
- Fc1ccc2c(c1)nc1n2[C@@H](CNCc2nccs2)COC1 — lower, -7.093%
- Cc1nc(Cn2cc(C#N)c(=O)c3ccccc32)no1 — lower, -5.414%
- N#Cc1cc(N2CCC(CS(N)(=O)=O)CC2)nc2ccccc12 — lower, -7.143%
- CC1CN(C)CCN1C(=O)NCCCn1ccnc1 (centres undefined) — lower, 19.65%
- COc1ccc2cc(CN(C)C(C)c3nc(C(C)(C)C)no3)ccc2c1 (centres undefined) — lower, -2.359%
- CN(C)C(=O)CN1C[C@H]2CCN(Cc3ccccc3)CC[C@H]2S1(=O)=O.O=C(O)C(F)(F)F — lower, -15.21%
- CN(C)C(=O)CN1CCC2(CC1)COc1ccccc1S(=O)(=O)N(C)C2.O=C(O)C(F)(F)F — higher, 107.3%
- CN1CC2(CCN(CC3CC3)CC2)COc2ccccc2S1(=O)=O.O=C(O)C(F)(F)F — higher, 105.1%
- CN1CC2(CCN(Cc3ccoc3)CC2)COc2ccccc2S1(=O)=O.O=C(O)C(F)(F)F — lower, 1.89%
- COc1cccn(CC(=O)N(C)CCC2CCOCC2)c1=O — lower, -97.94%
- CN1CCN([C@@H]2CCN(C3CCOCC3)[C@H]2Cc2cnn(C)c2)CC1.O=C(O)C(F)(F)F.O=C(O)C(F)(F)F.O=C(O)C(F)(F)F — lower, -4.702%
- Cc1nccn1-c1cc(CNC(=O)C2CCC(=O)N2)ccn1 (centres undefined) — lower, -0.872%
- CN1CCC2(COCCN(Cc3cccc(C#N)c3)C2)C1.O=C(O)C(F)(F)F.O=C(O)C(F)(F)F (centres undefined) — lower, -6.492%
- Cc1cc(N2CCC(N(C)Cc3cccnc3)C2=O)n(C)n1 (centres undefined) — lower, 5.804%
- CCC(C(=O)NCc1ccncc1)N(c1cccc(C)c1)S(C)(=O)=O (centres undefined) — lower, -0.3468%
- CCS(=O)(=O)N1CCc2ccc(=O)n(CC3CC3)c2CC1 — lower, -6.425%
- c1cnc(N2CCC(OCCN3CCCCC3)C2)nc1 (centres undefined) — lower, 7.193%
- CC(C)NC1CCc2c(ccc(=O)n2CCN2CCOCC2)C1.O=C(O)C(F)(F)F.O=C(O)C(F)(F)F (centres undefined) — lower, 1.575%
- CS(=O)(=O)N1CCc2ccc(=O)n(CC3CC3)c2CC1 — lower, -5%
- O=c1ccc2c(n1CCN1CCCC1)CCN(c1ncccn1)CC2 — higher, 103.5%
- O=c1ccc2c(n1CC1CC1)CCN(c1ncccn1)CC2 — lower, 91.07%
- O=C1OCCN1CCSc1nnnn1C1CCOCC1 — lower, 4.471%
- CCc1c(O)nc(SC(C)CC)n(-c2ccccc2)c1=O (centres undefined) — lower, -9.121%
- Cc1ccc(CNC(=O)NC2CCC(O)CC2)c(N2CCCC2)c1 (centres undefined) — lower, -1.85%
- COc1ccc(C)cc1CN(C)Cc1nc2c(cnn2C)c(=O)[nH]1 — lower, -1.165%
- COc1ccc(OCCN(C)Cc2nc3c(cnn3C)c(=O)[nH]2)cc1 — higher, 98.39%
- CN(CCCOc1ccc(F)cc1)Cc1nc2c(cnn2C)c(=O)[nH]1 — lower, -3.245%
- Cc1ccsc1CN(C)Cc1nc2c(cnn2C)c(=O)[nH]1 — lower, 5.162%
- CN(CCCOc1ccccc1)Cc1nc2c(cnn2C)c(=O)[nH]1 — higher, 105%
- Cc1ccc(OCCN(C)Cc2nc3c(cnn3C)c(=O)[nH]2)cc1 — higher, 122.7%
- CN(CCOc1cccc(F)c1)Cc1nc2c(cnn2C)c(=O)[nH]1 — higher, 123%
- Cc1ccc(CN(C)Cc2nc3c(cnn3C)c(=O)[nH]2)c(C)c1 — lower, 10.63%
- CCN(Cc1nc2c(cnn2C)c(=O)[nH]1)c1cccc(F)c1 — lower, 1.042%
- Cc1ccccc1CN(C)Cc1nc2c(cnn2C)c(=O)[nH]1 — lower, 16.78%
- CN(Cc1nc2c(cnn2C)c(=O)[nH]1)Cc1ccc(F)cc1F — lower, -0.6664%
- FC(F)(F)COCCN1CCc2cncnc2C1 — lower, -42.17%
- CNC(=O)Cc1ccc(NC(=O)NCC(C)c2ncc(C)s2)cc1 (centres undefined) — lower, 5.803%
- CC(=O)N1CCc2ncn(C)c2C1C(=O)N1CCCC1.O=C(O)C(F)(F)F (centres undefined) — lower, -4.032%
- CC(C)Nc1ccnc(-c2ccnc3c2ccn3C)n1 — lower, -57.68%
- CC(C)(NC(=O)c1scnc1Cl)c1ccccc1 — lower, -10.08%
- COc1cc2c(cc1C(=O)N1CC(c3ccncc3)C1)CCC2 — lower, -5.879%
- COC(=O)[C@@H]1Cc2ncn(C)c2CN1S(=O)(=O)Cc1ccccc1 — lower, -8.847%
- O=C(NCCn1ccnc1)c1cccc(F)c1 — lower, 6.195%
- COc1ccc(-c2ncc(-c3nccn3CCN(C)C)cn2)cc1 — lower, -4.545%
- CC(C)c1nccn1CCCNC(=O)c1ccc(-c2ccncc2)nc1 — lower, 3.275%
- O=C(NCCn1ccnc1)c1cc(F)cc(Br)c1 — lower, 6.627%
- O=C(NCCn1ccnc1)c1cncc(Br)c1 — lower, 15.29%
- O=C(NCCn1ccnc1)c1cccc(Br)c1 — lower, 8.46%
- COc1ccc(-c2cc(C(=O)NCCCn3ccnc3C)n(C)n2)cc1 — higher, 159.9%
- COc1ccc(-c2cc(C(=O)NCCn3ccnc3)n(C)n2)cc1 — higher, 156.8%
- Cn1nc(-c2ccc(F)cc2)cc1C(=O)NCCn1ccnc1 — higher, 186.2%

Reference: ChEMBL document CHEMBL3988442, “University of Dundee, Small-Polar-MMV Screening Library” (2021)
